The record followed here is PubChem BioAssay AID624331 (National Center for Advancing Translational Sciences (NCATS), 2012).

Molecules are shown by their SMILES. Results filed as inconclusive are left out. The source made the active and inactive calls. Calls come from the whole dose curve; as a rule, active = well fitted activation curve with a large enough effect; inconclusive = small, poorly fitted or top-dose-only effect; inactive = no such curve, though single readings can be large or run the other way.

The assay is described as follows: qHTS assay for re-activators of p53 using a Luc reporter: Hit Validation with no p53 Expressed. Note: 0% is about no effect. The settings on record: p53-null cells, luciferase reporter counter-screen; series mostly up to 46.1 µM; activity change, positive = activation: at the top concentration. A digest of the protocol: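 Counter-screen of primary hits in a cell line not transfected with p53, in Opti-MEM with 10% FBS; compounds at several concentrations (10 mM stock, 1:5; top 46.1 µM in well), 24 h at 37 deg C, 5% CO2. Luminescence read after 10 min with Amplite reagent.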
A general note: Quantitative high-throughput screening tests each substance at several concentrations.
In the case of `O=C(CSc1nnnn1C1CCCCC1)NCCc1ccccc1`, the “activity change, positive = activation” value was -22.1% (inactive). As for `COc1ccc(C(=O)C(CN2CCCC2)c2ccccc2)cc1` (stereo not drawn), the “activity change, positive = activation” value is -66% (inactive). Take `O=C(NCC1CCCO1)c1ccc(NC(=O)c2cccc([N+](=O)[O-])c2)cc1` (stereo not drawn): the “activity change, positive = activation” value is 65.6% (inactive). Then `CCOC(=O)C1CCN(S(=O)(=O)Cc2ccccc2)C1=O` (stereo not drawn), with 10.1% (inactive). Take `CCOC(=O)c1sc(NC(=S)NC(=O)c2ccco2)nc1C`: the “activity change, positive = activation” value was 52.4% (inactive). Then `O=S(=O)(CCOc1ccccc1)c1nc2ccccc2[nH]1`, with -63.1% (inactive); and `Cc1cccc(NC2SC(=O)N(c3ccccc3)C2=O)c1` (stereo not drawn), with -20.2% (inactive); and `Cc1ccc(-c2nnc(SCC(=O)Nc3ccccc3F)o2)cc1`, with -77.1% (inactive). The value for `O=C(Nc1nnc(-c2cccs2)o1)c1cccc(Oc2ccccc2)c1` was -49.7% (inactive); that for `COc1ccc2oc(-c3cccc(NC(=O)CSc4ccc(Cl)cc4)c3)nc2c1` was 46.1% (inactive). For `COc1cc(C(=O)NCCc2cn3ccc(C)cc3n2)cc(OC)c1OC`, the “activity change, positive = activation” value was -28.5% (inactive).

Take `COc1ccc2cc3c(N)nn(C(=O)c4ccc(Cl)c([N+](=O)[O-])c4)c3nc2c1`: the “activity change, positive = activation” value is -33.9% (inactive).

As for `C/C(=N/NC(=S)Nc1ccccc1)c1ccc2c(c1)OCO2`, the “activity change, positive = activation” value is 4.43% (inactive). Turning to `O=C(Cn1cc2c(n1)CCCCC2)NC1CCCCCC1`, the “activity change, positive = activation” value was 4.66% (inactive). Then `C=CCn1c(C)cc(C(=O)CSc2nc3ccccc3o2)c1C`, with 18.2% (inactive); and `Nc1c(C(=O)CSc2ccccn2)c(=O)[nH]c(=O)n1C1CC1`, with 18.4% (inactive); and `CC(=O)NC(=S)Nc1ccc(NC(=O)c2cccs2)cc1`, with -1.12% (inactive). Turning to `CCCS(=O)(=O)N1CCC(C(=O)NCCN(CC)c2ccccc2)CC1`, the “activity change, positive = activation” value was -29.3% (inactive).
